Shown are actives, neighbours in structure and some others; about 1.4% of the full set was active somewhere.
KCNH2 3.1 inh: blocks the human KCNH2 3.1 channel isoform | U2OS KCNH2 3.1, thallium flux FluxOr; stronger effect = lower value | activity change, % (tested at about 1.8 µM) | 340,000 tested, 0.95% active;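 active = maximum activity change below -70%; inconclusive = maximum activity change from -70% to -50%; inactive = maximum activity change above -50%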;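 also: thallium influx rate constant from kinetic fluorescence after stimulation buffer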
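Measured as rate of thallium-driven FluxOr signal in transduced U2OS cells carrying the 3.1 channel, read kinetically for 2 min upon stimulation; values are rate constants scaled to DMSO control wells.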
RXFP1 ag: RXFP1 (human) receptor agonism. AID 2676. Potency, µM (doses to about 57.5 µM), most hits filed as activators. Q9HBX9. HEK293T-RXFP1 cAMP TR-FRET, 30 min; response scale: percent of porcine relaxin response, buffer zero. 370,000 tested, 0.3% active; also: nearly all actives have a fitted effect of over 60% in size
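cAMP rise read by TR-FRET after 30 min, 37C compound exposure (up to 58 uM) in RXFP1-transfected HEK293 cells with Ro 20174 present. EC50 from Hill-equation fits, with 29 nM porcine relaxin as 100% and buffer as basal.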
PTHR1 ag: PTHR1 (human) receptor agonism; Q03431; HEK293 GP2 PTHR1 cells, GloSensor cAMP luminescence, 1 h; Potency, µM (series often up to 115 µM), usual class: activators; 410,000 tested, 0.075% active; also: nearly all actives have a fitted effect of over 55% in size
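HEK-293-derived GP2 cells expressing PTHR1 and a GloSensor cAMP reporter, 3,000/well, plated overnight, given luciferin plus IBMX (each 0.5 mM as added) for 1 h at 37 °C, then compound for 1 h at 37 °C. Luminescence was read after 15 min at room temperature.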
Glioma ERSR ind: ER stress response induction in glioma; Potency, µM, hits mostly activators; U87-MG GRP78 promoter luciferase reporter, 16 h; 420,000 tested, 0.02% active; also: series mostly up to about 76 µM; nearly all actives have a fitted effect of over 35% in size
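ERSR induction read as luciferase luminescence (Bright-Glo, 10 min at room temperature) in stably transfected human U87-MG glioma cells exposed to compounds for 16 h, using GRP78 as sensor.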
RXFP1 antagonist: RXFP1 (human) relaxin receptor antagonism. HEK293-RXFP1, relaxin-stimulated cAMP HTRF, 30 min; stronger effect = lower value. activity change, negative = inhibition, % at 57.5 µM. 350,000 tested, 0.59% active. AID 1259400;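 active = activity change of -60% or lower, but not beyond a set lower limit; inconclusive = change between -60% and -40%, or beyond the set limit; inactive = change above -40%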
hERG WT inh: inhibitors of human wildtype KCNH2 potassium channel; Q12809; U2OS, BacMam KCNH2, thallium flux FluxOr; stronger effect = lower value; activity change, % at 1.84 µM; 340,000 tested, 0.37% active; AID 720551;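 active = maximum activity change below -70%; inconclusive = maximum activity change between -70% and -50%; inactive = maximum activity change above -50%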
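U2OS cells transduced with wild-type KCNH2 virus are loaded with FluxOr dye for 45 min, and thallium flux is measured in kinetic reads before and after stimulation buffer. Rate constants are normalized to DMSO controls.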
Numbers stand for hits; – = inactive; ? = inconclusive; · = no result shown; + = active, no number. Unless noted, calls follow the shape of the dose curve; as a rule, active = well fitted curve in the direction sought with a large enough effect; inconclusive = small, poorly fitted or top-dose-only effect, or another doubt; inactive = no such curve, though single readings can be large; an effect the other way counts as inactive or inconclusive.

SMILES	KCNH2 3.1 inh	RXFP1 ag	PTHR1 ag	Glioma ERSR ind	RXFP1 antagonist	hERG WT inh
O=C(CSc1cccc[n+]1[O-])Nc1c(Br)cc([N+](=O)[O-])cc1Br	-132.9	–	?	–	–	–
N#CC1=C(N)NC(SCC(=O)Nc2ccc(Br)cc2)=C(C#N)C12CCCCC2	–	–	–	–	–	-145.8
O=C(Nc1ccccc1Oc1cccnc1)C1CCCN(C/C=C/c2ccc(F)cc2)C1 (stereo unspecified)	-93	–	–	–	–	-98
O=C(O)Cn1c(CC(=O)N2CCCC2)nc2ccccc21	-169	–	–	?	–	–
CC(=O)n1cc(/C=N/NC(=O)c2ccc(Cl)cc2)c2ccccc21	–	–	–	–	–	–
O=C(Oc1ccccc1)c1cc(O)c(O)c(O)c1	·	·	–	–	·	·
COc1ccc(CCC(=O)N2CCN(C3CCCCC3)CC2)cc1	?	–	–	–	–	–
COc1cc(NC(=O)c2cc3nc(C4CC4)cc(C(F)(F)F)n3n2)c(OC)cc1Cl	–	–	–	–	·	–
Cn1c(=O)c2c(nc(Cc3ccc(N)cc3)n2C)n(C)c1=O	–	15.8µM	–	–	–	–
Cc1[nH]n(-c2cccc3ccccc23)c(=O)c1/C=N/c1sc2c(c1C#N)CCC2	–	–	–	–	–	–
O=C(Nc1ccc(F)c(F)c1)c1cc(S(=O)(=O)N2CCN(c3ccccn3)CC2)ccc1F	-78	–	–	–	–	–
COc1ccc(/C=C/CN2CCCC(CO)(Cc3cccc(Cl)c3)C2)cc1 (stereo unspecified)	?	–	–	–	-69	–
CC(C)(C)c1cc(C(=O)CCN2CCOCC2)cc(C(C)(C)C)c1O	–	–	–	–	-83	–
Oc1ccc(/C=N/NC(=S)N2CCOCC2)cc1	–	–	–	?	–	–
Cc1cccc(C)c1-n1cccc1/C=C1/C(=N)N2C(=NC1=O)SN=C2S(C)(=O)=O	–	–	–	–	-108	–
CCC(=O)Oc1ccc(C/C(=N\O)c2ccc(O)cc2O)o1	–	–	–	–	-60.1	–
O=C(c1cccc([N+](=O)[O-])c1)N1CCc2ccccc21	–	–	–	–	–	–
CCOC(=O)CN(Cc1ccccc1)S(=O)(=O)c1ccc(NC(C)=O)cc1	–	–	–	–	–	–
O=S(=O)(NCCc1csc(-c2cccnc2)n1)c1cc(F)ccc1F	–	–	–	–	–	–
Cc1ccc(CN2CC(C(=O)Nc3ccncc3)CC2=O)cc1 (stereo unspecified)	–	–	–	–	–	–
Cc1ccc(N(CC(O)CN2CCCCC2)S(=O)(=O)c2ccccc2)cc1 (stereo unspecified)	?	–	–	–	–	–
CCOC(=O)c1nn(-c2ccc(Br)cc2)cc1C(=O)c1cccc2ccccc12	-104	–	–	–	–	–
COc1cccc(-c2nc(CS(=O)(=O)CC(=O)Nc3c(C)cc(C)cc3C)c(C)o2)c1	·	–	–	–	–	·
CC(C)(CN=C1NS(=O)(=O)c2ccccc21)CNC(=O)c1ccccc1	–	–	–	–	–	-94
CCc1ccc(/C=C2/Sc3ccccc3N(CC(=O)NCCCN3CCOCC3)C2=O)cc1	–	–	–	–	–	–
SMILES	KCNH2 3.1 inh	RXFP1 ag	PTHR1 ag	Glioma ERSR ind	RXFP1 antagonist	hERG WT inh
O=C(COC(=O)C1CCN(c2ccc(C(F)(F)F)cn2)CC1)c1ccc(F)cc1	-78.5	–	–	–	–	–
Oc1ccc(O)c(Cc2nc3ccccc3s2)c1	–	–	–	–	-77	–
O=[N+]([O-])c1cccc(-c2csc(N/N=C/c3cccc(O)c3)n2)c1	–	–	–	–	-67	–
Cc1ccc(CCNC(=O)C2CCN(S(=O)(=O)c3c(C)nn(C)c3C)CC2)cc1	–	–	–	–	·	–
O=C(NC(=S)NNC(=O)c1cc2ccccc2cc1O)c1ccco1	–	–	–	–	-69.7	–
CC(C)c1ccc(OCC(=O)NNC(=S)NC(=O)c2cccs2)c(Br)c1	·	–	–	–	–	–
CCOc1ccc(NS(=O)(=O)c2ccc(-c3ccc(=O)[nH]n3)o2)cc1	–	–	–	–	–	–
COc1ccc(-c2cn[nH]c2-c2ccc(OCc3ccc(F)cc3)cc2O)cc1OC	–	–	–	–	-73	–
COc1cccc([C@@H]2CC=C(C(=O)O)[C@H](c3ccc(Cl)cc3)N2S(=O)(=O)c2ccc(C)cc2)c1	·	–	–	–	·	·
Cc1ccc(CN(C(=O)c2cc3ccccc3oc2=O)C2CCS(=O)(=O)C2)cc1 (stereo unspecified)	–	–	–	–	–	–
NS(=O)(=O)c1ccc(CCNCc2ccccc2OCc2ccc(Cl)cc2)cc1	-71	–	–	–	?	–
O=C(O)CCC(=NNC(=O)c1cccc(S(=O)(=O)N2CCCCC2)c1)c1ccccc1	–	·	–	–	–	–
CCN(C[C@H]1N[C@@](C)(C(=O)OC)[C@H]2C(=O)N(C)C(=O)[C@@H]12)C(=O)c1ccc(C)cc1	–	·	–	–	·	–
COc1ccccc1/C=C(/C(=O)OCC(=O)Nc1cc(C)ccc1C)c1ccccc1	–	–	–	–	–	+
CCOc1ccc(NC(=O)CN(C)C(=O)C2CCN(C(=O)Nc3ccccc3)CC2)cc1OCC	–	·	–	–	–	–
COC(CNC(=O)C1CCCN(S(=O)(=O)c2c(C)noc2/C=C/c2cccs2)C1)OC (stereo unspecified)	–	–	–	–	–	–
COc1ccc(CN2CCN(Cc3cc(=O)oc4cc(C)ccc34)CC2)c(OC)c1OC	-100	–	–	–	–	?
CCCCN(CC)CCCNC(=O)c1cn(CC(C)C)c(=O)c2c1c1ccccc1n2C	–	–	–	–	–	–
OCCN1CCN(c2nc(NCc3ccco3)c3ccccc3n2)CC1	–	–	–	–	–	–
C=CCN(C(=O)CSc1nc2ccsc2c(=O)n1Cc1ccccn1)c1ccccc1	-90.8	–	–	–	–	–
CCc1nnc(NC(=O)c2cc(S(=O)(=O)N(C)c3ccc(OC)cc3)ccc2Cl)s1	–	–	–	–	–	–
CC1CCN(CCCCOc2ccc(C(C)(C)C)cc2)CC1	-75	–	–	–	–	–
O=[N+]([O-])c1ccc(O)c(C=Nc2cccc3ccccc23)c1	–	–	–	–	-96	–
CC(=O)N(c1ccc(C)cc1)c1nc(C)cc(C)c1C#N	–	–	–	–	–	–
COc1ccccc1N1CCN(C(=O)CCCCCn2c(=S)[nH]c3cc4c(cc3c2=O)OCO4)CC1	–	·	–	–	-78	–
O=C(CCN1CCOCC1)c1ccc(N2CCCCC2)cc1	–	–	–	–	·	–

Screens as filed in PubChem BioAssay.
